The campaign covered roughly 370,000 compounds. About 1,100 (0.3%) were called active. The sample holds actives, similar compounds and a random draw of the others, so the mix is not that of the screen. Unmarked numbers belong to inactive results. No stated cut-off is given here; in the data, active means inhibition above about 13%; inactive means the rest.

The target of this assay is Methyl-CpG-binding domain protein 2 (Homo sapiens) (UniProt Q9UBB5). Description: MBD2-DBD methyl-oligonucleotide interaction blockers – biochemical, TR-FRET, DNA-binding domain, human, primary screen (AID 686964). Conditions: MBD2 binding to methylated oligonucleotide, at 4.4 µM, stronger effect = higher value.
Methyl-CpG-binding domain protein 2 (Homo sapiens), sequence (Q9UBB5 whole entry, looked up, the tested form may be a part): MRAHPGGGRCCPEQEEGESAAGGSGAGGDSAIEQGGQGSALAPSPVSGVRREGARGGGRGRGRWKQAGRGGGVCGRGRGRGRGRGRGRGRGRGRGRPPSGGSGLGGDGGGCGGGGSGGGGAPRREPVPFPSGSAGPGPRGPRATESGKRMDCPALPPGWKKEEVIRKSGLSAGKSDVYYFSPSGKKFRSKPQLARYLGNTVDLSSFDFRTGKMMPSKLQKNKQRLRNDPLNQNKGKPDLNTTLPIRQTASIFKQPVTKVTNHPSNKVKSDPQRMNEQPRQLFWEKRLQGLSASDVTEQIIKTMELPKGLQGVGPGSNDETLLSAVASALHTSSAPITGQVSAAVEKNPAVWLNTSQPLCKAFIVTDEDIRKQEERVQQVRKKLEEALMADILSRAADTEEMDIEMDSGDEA
For the molecule `CC(C)c1nc(CNC(=O)CC2C(=O)NCCN2Cc2ccoc2)cs1` (stereo unspecified), the inhibition was -4.85%.

On to `COC(=O)c1ccc2nc(-c3ccccc3)c(Cc3ccc(OC)cc3C)n2c1`, for which the inhibition is 10.6%. `COc1ccc2c(CC(=O)NNC(=O)c3ccccc3F)coc2c1`: the inhibition was -1.98%. With `Nc1ccccc1C(=O)NC1CCCCNC1=O` (stereo unspecified) the figure was 16.1% (active); with `O=C(CSc1nncn1-c1cccnc1)N1CCOCC1`, 2.16%; with `Cc1ccc(CN2CCNC(=O)C2CC(=O)NCc2csc(C(C)C)n2)cc1` (stereo unspecified), 0.13%. Take `COC(=O)C(=Nc1ccccc1)/C(C(=O)C(=O)N(C)c1ccccc1)=C(\O)c1ccc(Cl)cc1`: the inhibition is -5.32%. `O=C(CCCCCN1C(=O)C2C3C=CC(C3)C2C1=O)Nc1ccccc1` (stereo unspecified): the inhibition is -6.87%. For the molecule `CCC(CC)C(C(=O)NC1CCCC1)N1CCN(c2cc(C)nc3ccccc23)CC1` (stereo unspecified), the inhibition is -3.59%. Consider `CCOc1ccccc1CN1CCN(C2CCC2)CC1CCO` (stereo unspecified), for which the inhibition was -1.77%.

For the molecule `COC(=O)c1c(NC(=O)c2ccc(S(=O)(=O)N3CCOCC3)cc2)sc2c1CCN(C(C)C)C2`, the inhibition is 13.3% (active).

For the molecule `CCn1c(SCC(=O)Nc2ccc(Br)cc2)nc2sc3c(c2c1=O)CCN(C)C3`, the inhibition was 0.05%. `O=c1ccc2c(-c3ccccc3S(=O)(=O)O)c3ccc(O)c(O)c3oc-2c1O`: the inhibition was 97.2% (active). As to `CCOc1cc(N2CCOCC2)c(OCC)cc1NC(=O)c1cc(C)nc2ccccc12`, the inhibition is 13.2% (active). In the case of `Cc1ccc(OCc2nnc(SC/C=C/c3ccccc3)n2Cc2ccco2)cc1`, the inhibition was -3.87%. With `O=C(NC1CCCCN(Cc2ccc(Cl)cc2)C1=O)c1ccc(Br)cc1` (stereo unspecified) the figure was -2.53%. For the molecule `CSc1nnc(-c2ccc(C(F)(F)F)cn2)o1`, the inhibition is 2.79%. `CN1[C@H](Cc2ccccc2)COc2cccc(N3CCSCC3)c2S1(=O)=O`: the inhibition was 3.96%. With `CCOC(=O)C1C(=O)OC2(CCCC2)C1C(=O)OCC` (stereo unspecified) the figure was 19.3% (active); with `CSc1ncccc1C(=O)N1CCCC(Nc2ccc(F)c(F)c2)C1` (stereo unspecified), 2.81%. With `C=CCN(Cc1ccc2c(c1)OCO2)C(C#CC1CC1)C(C)(C)C` (stereo unspecified), the inhibition is 3.04%. In the case of `Cc1ccc(Cn2cc(CN3[C@@H](C)COc4cc(Br)ccc4S3(=O)=O)nn2)cc1`, the inhibition is -5.2%. As for `Cc1cccc(S(=O)(=O)N(C)C[C@@H]2OCc3cnnn3CCCC(=O)N([C@H](C)CO)C[C@@H]2C)c1`, the inhibition is 3.06%. Turning to `CC(=O)c1ccc(OCC(=O)N(C)C2CCS(=O)(=O)C2)cc1` (stereo unspecified), the inhibition is 1.21%.

With `Cc1c(C=O)n(C)n(-c2ccccc2)c1=O`, the inhibition is 14.6% (active). Turning to `CCCc1nnc(SCC(=O)N2C(C)CCCC2C)n1CC` (stereo unspecified), the inhibition was 3.6%. With `Fc1ccc2nc(COCc3nc4ccc(F)cc4[nH]3)[nH]c2c1`, the inhibition was -0.41%. Take `Cc1ccc(NC(=O)Cc2cccc(F)c2)c(S(=O)(=O)N2CCOCC2)c1`: the inhibition is -5.33%. For `CCC12CN3CC(CC)(CN(C1)C31C(=O)N(C)c3ccc(C)cc31)C2=O` (stereo unspecified), the inhibition is -7.87%. In the case of `COc1ccc(-c2ccc(CCC(=O)O)n2NC(=O)c2ccc(C(C)(C)C)cc2)cc1`, the inhibition was -1.3%.

For `CC(C)C(=O)N1CCC2(CC1)Oc1ccc(F)cc1C(=O)C21CC(c2ccccc2)=NO1` (stereo unspecified), the inhibition was -4.91%. With `COc1ccccc1OCC(=O)Nc1c2c(nn1-c1ccc(F)cc1)CS(=O)(=O)C2` the figure was -1.49%. As for `CO/N=C/CC(=O)c1ccc(OC)cc1`, the inhibition is -0.8%. With `COc1ccc(Cn2cc(CN3[C@@H](CC(C)C)COc4cc(Br)ccc4S3(=O)=O)nn2)cc1`, the inhibition is 0.36%. Consider `COC(=O)CC1CCc2cc(C)cc(C(CC(C)C)NC(=O)[C@H](CC(C)C)NC(=O)OCc3ccccc3)c2O1` (stereo partly specified), for which the inhibition was 4.23%. With `CCOC(=O)c1sc(NC(=O)CCN2CCOCC2)c(C(=O)OCC)c1C` the figure was 28.4% (active); with `CCCN(CC(=O)NC(=O)NC1CCCCC1)CC(=O)Nc1cc(Cl)ccc1Cl`, -5.45%; with `O=C(CSc1nnc(COc2ccccc2)n1-c1ccc(Cl)cc1)Nc1ccc2c(c1)OCO2`, 3.27%. On to `O=C(NCc1ccc(Cl)cc1)C1CCCN(c2nc3ccccc3o2)C1` (stereo unspecified), for which the inhibition is -3.29%. As to `C[C@H](O)[C@@H]1C(=O)N2CCc3c([nH]c4c(-c5ccc6c(c5)OCO6)cccc34)[C@@H]2C[C@@H]1N(C)C(=O)c1ccco1`, the inhibition is -2.04%.

Regarding `O=C(NS(=O)(=O)c1cccs1)[C@H]1O[C@@H](n2ccc(=O)[nH]c2=O)[C@H](O)[C@@H]1O`, the inhibition was 3.05%. As to `COc1ccc(C2NC(=O)N(C)C(C)=C2[N+](=O)[O-])cc1` (stereo unspecified), the inhibition is 0.13%. Turning to `COc1ccccc1C(=O)Nn1cnnc1`, the inhibition is 3.63%. As for `Cc1cc(C(=O)OCC(=O)Nc2nccs2)c2ccccc2n1`, the inhibition was 8.33%. `COc1ccccc1C(=O)NC1CCCCN(C(C)C)C1=O` (stereo unspecified): the inhibition was 6.15%.

`Cc1ccc(O)c(NC(=O)c2cc(-c3ccco3)on2)c1`: the inhibition is -2.88%.

With `Cc1ccccc1NC(=O)c1ccc(COc2ccc3c(C)cc(=O)oc3c2)cc1`, the inhibition was 5.18%.

Turning to `Cc1ccc(Cn2cc(COC(=O)N(C)Cc3ccccc3)nn2)cc1`, the inhibition was 3.5%. As to `CCOc1ncccc1C(=O)Nc1ccc(S(=O)(=O)Nc2nc(C)cc(C)n2)cc1`, the inhibition is -2.5%. In the case of `CCOC(=O)CNC(=O)/C=C/c1c(Cl)cccc1Cl`, the inhibition is -5.98%. Turning to `O=C(c1ccc(F)cc1)c1c[nH]c(C(=O)NCc2cccnc2)c1`, the inhibition was 4.31%. On to `C=CCn1c(=S)[nH]c2scc(-c3ccco3)c2c1=O`, for which the inhibition is 21.2% (active). `COC(=O)c1cccc(NS(C)(=O)=O)c1`: the inhibition is -3.55%.

With `CC(C)CSc1nnc(-c2cccnc2)n1Cc1ccccc1`, the inhibition was -2.93%. As for `Cc1ccc(N(C(=O)c2snc(C(N)=O)c2N)C(C(=O)NCC2CCCO2)c2c[nH]c3ccccc23)cc1` (stereo unspecified), the inhibition is 0.5%. With `COc1ccc2[nH]c3c(C)c4cc[n+](C)cc4c(C)c3c2c1` the figure was 109% (active); with `COCCNC(=O)c1cc2c(Br)ccc(Br)c2nc1N`, 1.97%; with `O=P(c1cccs1)(c1cccs1)c1cccs1`, 0.79%. Take `COC(CNC(=O)[C@H](Cc1ccccc1)NC1(C(=O)NC2CCCCC2)CCCCC1)OC`: the inhibition is 6.86%. On to `O=C(Cc1ccc(Br)cc1)NCCN1CCOCC1`, for which the inhibition is -0.23%. Consider `CCC(NC(=O)C1C2C=CC3(CN(Cc4ccccc4)C(=O)C13)O2)c1ccccc1` (stereo unspecified), for which the inhibition is 0.25%.

In the case of `CN(C(=O)COC(=O)c1cc(-c2ccco2)nc2ccccc12)C1CCS(=O)(=O)C1` (stereo unspecified), the inhibition was 17.8% (active). Consider `O=S1(=O)c2ccc(Br)cc2OC[C@H](Cc2ccccc2)N1Cc1cn(Cc2ccccc2)nn1`, for which the inhibition is 9.67%. Consider `O=C1/C(=C\c2ccc([N+](=O)[O-])cc2)CS(=O)(=O)C/C1=C/c1ccc([N+](=O)[O-])cc1`, for which the inhibition was -5.61%. With `CN(C)CCNC(=O)c1ccc(Cl)c2cc3ccccc3nc12`, the inhibition was 51.2% (active).

Consider `COc1ccc(NS(=O)(=O)c2cc3c(cc2C)N(C(C)=O)CCO3)cc1`, for which the inhibition is -5.65%. In the case of `COC(=O)[C@]1(C#N)CC(=O)N(CC2CCCCC2)[C@@H]1c1ccccc1`, the inhibition is -3.31%. As for `CCOC(=O)c1ccccc1NC(=O)COC(=O)CCC(=O)N1CCOCC1`, the inhibition is 3.48%. Consider `O=C1NC(=O)C(c2ccc(Cl)cc2)N1` (stereo unspecified), for which the inhibition is 0.89%. As to `COC(=O)c1cccc(C(=O)N2CCCC(Nc3ccc4c(c3)OCCO4)C2)c1` (stereo unspecified), the inhibition was 4.97%.

Consider `COC(=O)c1ccc(CSc2nncn2N)cc1`, for which the inhibition is 48.3% (active). As for `Cc1nn(-c2ncc(C(F)(F)F)cc2Cl)c(=O)n1-c1ccccc1`, the inhibition is 3.32%. `CN(C)CCNC(=O)Cc1ccc([N+](=O)[O-])cc1`: the inhibition is -0.79%. Consider `COC(=O)C1=C(C)N(Cc2ccccc2C(F)(F)F)C(=NCc2ccc(C(F)(F)F)cc2)NC1c1ccc(F)cc1` (stereo unspecified), for which the inhibition was 2.2%. With `CCn1c2ccccc2c2cc(NC(=O)CSc3nnc(-c4ccccc4)n3-c3ccc(C)cc3)ccc21` the figure was 1.63%. With `N#Cc1ccccc1CN1C(=O)S/C(=C/c2cccn2-c2cccc(C(=O)O)c2)C1=O` the figure was 10.6%; with `O=C(CNC(=O)c1ccccc1)OC(C(=O)Nc1cc([N+](=O)[O-])ccc1F)c1ccccc1` (stereo unspecified), 0.02%. With `C[C@H](C(=O)N(C)c1ccccc1)[C@@H](O)c1ccc(Cl)cc1` the figure was -1.32%; with `COc1ccc(-c2ccc(CCC(=O)O)n2-c2ccc(O)cc2)cc1`, -0.88%. For the molecule `CCOC(=O)N1CCN(C(=O)C[C@H]2C[C@@]3(C(=O)OC)C(=C[C@H](C4CCCC4)O[C@@H]3C)N(Cc3ccccc3)C2=O)CC1`, the inhibition is -8.2%. Turning to `Cc1ccc(-c2ccnc3nc(Sc4ncc(C(F)(F)F)cc4Cl)nn23)cc1`, the inhibition is 14.8% (active). With `COc1ccc(-c2cc(=O)oc3cc(OCC(=O)N(C)C4CCS(=O)(=O)C4)ccc23)cc1` (stereo unspecified) the figure was 2.11%; with `CN[C@H]1C[C@H]2c3cc(N4CCOCC4)ccc3CCN2C[C@H]1[C@H](C)O`, -5.62%. Regarding `Cc1c(NS(=O)(=O)c2cc(C(=O)NCCc3ccc(F)cc3)cc(Cl)c2Cl)c(=O)n(-c2ccccc2)n1C`, the inhibition is 26.3% (active).

Regarding `O=C(CCl)NC1CCCCN(Cc2cccc(C(F)(F)F)c2)C1=O` (stereo unspecified), the inhibition was 3.06%. Regarding `COc1cc(NC(=O)C2CCCN(S(=O)(=O)c3ccc(C(C)(C)C)cc3)C2)cc(OC)c1` (stereo unspecified), the inhibition was -0.54%.
